This is part of a sample that, as a whole, favours compounds with a hit. Of some 83,000 tested, about 20% had one in any assay.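 Note: values are percent growth. 100 is the growth of untreated cells, values between 100 and 0 indicate rising inhibition; between -100 and 0 indicates cell death.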 Activity calls are given as the source filed them. Rule for the calls: active = growth percent below 10; inactive = the rest.
What was measured:
Experiment in all cases: NCI-60 one-dose screen, 48 h (100 = growth as untreated, 0 = no growth, -100 = all killed)
Details in all cases: 10 µM
NCI-H23 lung = system: NCI-H23 lung
NCI-H226 lung = system: NCI-H226 lung
HOP-62 NSCLC = system: HOP-62 NSCLC
NCI-H460 lung = system: NCI-H460 lung
NCI-H522 lung = system: NCI-H522 lung
A549/ATCC NSCLC = system: A549/ATCC NSCLC
786-0 renal = system: 786-0 renal
COLO 205 colon = system: COLO 205 colon

Measured: growth

Nc1ccc(CC[C@H]2CCC/C=C/[C@@H]3C[C@H](O)C[C@H]3[C@H](O)/C=C/C(=O)O2)cc1
active: NCI-H23 lung -22.7% | NCI-H226 lung 5.2% | NCI-H522 lung -46.6%
inactive: HOP-62 NSCLC 14.2% | NCI-H460 lung 10.5% | A549/ATCC NSCLC 11.9%

COc1cccc2ccc(CC(O)(c3ccccc3)c3ccccc3)nc12
inactive: NCI-H23 lung 89.6% | NCI-H226 lung 71.2% | HOP-62 NSCLC 86.8% | NCI-H460 lung 90.8% | NCI-H522 lung 93.5% | A549/ATCC NSCLC 95.5% | 786-0 renal 96.7% | COLO 205 colon 95.4%

Brc1ccc2c(c1)-c1ccccc1C1=NCCN12
active: NCI-H23 lung -8.64% | NCI-H226 lung -14.2% | HOP-62 NSCLC -24.3% | NCI-H460 lung -47.4% | NCI-H522 lung -61.9% | A549/ATCC NSCLC -18.8% | 786-0 renal -32.7% | COLO 205 colon -54%

COc1ccc(C(=O)c2cc3c(OC)c(OC)c(OC)cc3[nH]2)cc1
inactive: NCI-H23 lung 32.3% | NCI-H226 lung 86.5% | HOP-62 NSCLC 77.8% | NCI-H460 lung 16.8% | NCI-H522 lung 25.4% | A549/ATCC NSCLC 36.6% | 786-0 renal 73.2% | COLO 205 colon 37.4%

COc1ccc2c(c1)C(=O)/C(=C/c1ccc([N+](=O)[O-])o1)O2
active: NCI-H23 lung -59% | NCI-H226 lung -13.7% | HOP-62 NSCLC -45.3% | NCI-H460 lung -46.8% | NCI-H522 lung -85% | A549/ATCC NSCLC -5.34% | 786-0 renal -71% | COLO 205 colon -81.6%

COc1ccc2c(c1)C(=O)/C(=C/c1ncc([N+](=O)[O-])n1C)O2
active: NCI-H23 lung -5.43% | NCI-H226 lung -24.6% | HOP-62 NSCLC -27% | NCI-H460 lung -42.6% | NCI-H522 lung -51.5% | A549/ATCC NSCLC -27.8% | 786-0 renal -26.3%

COc1ccc(Nc2cnc3cc(NS(=O)(=O)c4ccc(C)cc4)ccc3n2)cc1
inactive: NCI-H23 lung 86.5% | NCI-H226 lung 94% | HOP-62 NSCLC 79% | NCI-H460 lung 84.4% | NCI-H522 lung 36.1% | A549/ATCC NSCLC 66.2% | 786-0 renal 97% | COLO 205 colon 96.4%

O=C1CC(SC(=S)C2CCCC2=O)C(=O)N1 (stereo not drawn)
inactive: NCI-H23 lung 98.4% | NCI-H226 lung 92.4% | HOP-62 NSCLC 106% | NCI-H460 lung 104% | NCI-H522 lung 109% | A549/ATCC NSCLC 101% | 786-0 renal 95.7% | COLO 205 colon 116%

Cn1cnc([N+](=O)[O-])c1/C=C1\Oc2ccc(Br)cc2C1=O
inactive: NCI-H23 lung 93% | NCI-H226 lung 101% | HOP-62 NSCLC 100% | NCI-H460 lung 97.3% | NCI-H522 lung 52.7% | A549/ATCC NSCLC 104% | 786-0 renal 91.4% | COLO 205 colon 98%

COc1cc2cc(Oc3ccc(NC(=O)c4cccc(C(F)(F)F)c4)cc3)c(C)nc2cc1OC
inactive: NCI-H23 lung 27.1% | NCI-H226 lung 48.1% | HOP-62 NSCLC 87.1% | NCI-H460 lung 28.3% | NCI-H522 lung 28.9% | A549/ATCC NSCLC 24.1% | 786-0 renal 45.4% | COLO 205 colon 27.2%

NC1=NC(c2ccccc2)C2=C(N1)/C(=C/c1ccccc1)CCC2 (stereo not drawn)
inactive: NCI-H23 lung 78.1% | NCI-H226 lung 109% | HOP-62 NSCLC 114% | NCI-H460 lung 98.9% | NCI-H522 lung 48.4% | A549/ATCC NSCLC 87% | 786-0 renal 101% | COLO 205 colon 112%

COc1ccc(N(C)c2ncnc3occ(C)c23)cc1
inactive: NCI-H226 lung 27.5% | HOP-62 NSCLC 34.6% | A549/ATCC NSCLC 15% | 786-0 renal 17.8%
active: NCI-H23 lung 6.05% | NCI-H460 lung 2.75% | NCI-H522 lung -37.7% | COLO 205 colon -62.4%

O=C(N/N=C/c1c(Cl)cccc1Cl)c1ccccc1Nc1cccc(C(F)(F)F)c1
inactive: NCI-H23 lung 102% | NCI-H226 lung 99.4% | HOP-62 NSCLC 111% | NCI-H460 lung 88.6% | NCI-H522 lung 84.9% | 786-0 renal 102% | COLO 205 colon 126%

CC1=NN(C(=O)c2nn(-c3ccc(Cl)cc3)cc2O)C(=O)C1
inactive: NCI-H23 lung 52.5% | NCI-H226 lung 40.3% | HOP-62 NSCLC 44.1% | NCI-H460 lung 24% | NCI-H522 lung 42.3% | A549/ATCC NSCLC 45.6% | 786-0 renal 56.5% | COLO 205 colon 53%

Cc1c2c(nn1C(=O)c1nn(-c3ccc(Cl)cc3)cc1O)-c1ccccc1CC2
active: NCI-H460 lung 9.48% | NCI-H522 lung -8.04% | COLO 205 colon -4.51%
inactive: NCI-H23 lung 16.6% | NCI-H226 lung 22% | HOP-62 NSCLC 23.7% | A549/ATCC NSCLC 21.8% | 786-0 renal 21.1%

NC1=NC(c2ccc(Cl)cc2)C2=C(N1)/C(=C/c1ccc(Cl)cc1)CCC2 (stereo not drawn)
inactive: NCI-H23 lung 61.1% | NCI-H226 lung 109% | HOP-62 NSCLC 140% | NCI-H460 lung 91.3% | NCI-H522 lung 19.1% | A549/ATCC NSCLC 66.7% | 786-0 renal 90.4%

N#Cc1cnn(C(=O)c2nn(-c3ccc(Cl)cc3)cc2O)c1N
active: NCI-H23 lung 9.65% | NCI-H460 lung 3.09% | NCI-H522 lung -13.7% | COLO 205 colon -23.4%
inactive: NCI-H226 lung 18.4% | HOP-62 NSCLC 19.2% | A549/ATCC NSCLC 15.1% | 786-0 renal 17.3%

O=C(CNc1nnc(-c2cccnc2SCc2ccccc2)s1)Nc1nc(Cl)cc(Cl)n1
inactive: NCI-H23 lung 112% | NCI-H226 lung 107% | HOP-62 NSCLC 95.4% | NCI-H460 lung 123% | NCI-H522 lung 102% | A549/ATCC NSCLC 120%

CC1C(=NC(=O)c2cnccn2)C(C)C(c2ccc(Cl)cc2)NC1c1ccncc1 (stereo not drawn)
inactive: NCI-H23 lung 94% | NCI-H226 lung 101% | HOP-62 NSCLC 97.7% | NCI-H460 lung 108% | NCI-H522 lung 70.9% | A549/ATCC NSCLC 92.9% | 786-0 renal 90.8%

Cc1ccc(NC(=S)NNC(=S)Nc2ccc(C)cc2)cc1
inactive: NCI-H23 lung 72.8% | NCI-H226 lung 94.7% | HOP-62 NSCLC 45.2% | NCI-H460 lung 89.4% | NCI-H522 lung 32.7% | A549/ATCC NSCLC 67% | 786-0 renal 58.9% | COLO 205 colon 84.3%

c1ccc(/C(=N\Nc2ccc3ccccc3n2)c2ccccn2)cc1
active: NCI-H226 lung 3.53% | HOP-62 NSCLC 5.49% | NCI-H460 lung 5.49% | NCI-H522 lung -2.13% | 786-0 renal -35.9%
inactive: NCI-H23 lung 21.3% | COLO 205 colon 26.5%

Nc1ncc(-c2cnn(C3CCNCC3)c2)cc1-c1nc2ccccc2o1
active: NCI-H460 lung -0.928% | A549/ATCC NSCLC 7.74% | COLO 205 colon -73.7%
inactive: NCI-H23 lung 20.2% | NCI-H226 lung 15.8% | HOP-62 NSCLC 24.3% | NCI-H522 lung 19.7% | 786-0 renal 19.5%

COc1cc(/C=C2\CCCC3C2=Nc2ccccc2NC3c2cc(OC)c(OC)c(OC)c2)cc(OC)c1OC (stereo not drawn)
active: NCI-H23 lung 8.47% | NCI-H226 lung -38.4% | HOP-62 NSCLC -3.43% | NCI-H460 lung -12.2% | NCI-H522 lung -6.47% | A549/ATCC NSCLC 5.87% | 786-0 renal 1.85% | COLO 205 colon 0.19%

CSc1nc2c(c(=O)n1C)CN(Cc1ccccc1)C(=O)CN2
inactive: NCI-H23 lung 93.5% | NCI-H226 lung 96% | HOP-62 NSCLC 82.7% | NCI-H460 lung 106% | NCI-H522 lung 79.6% | A549/ATCC NSCLC 91% | 786-0 renal 91.9% | COLO 205 colon 113%

O=C1CC(=O)N(C(=O)c2nn(-c3ccc(Cl)cc3)cc2O)N1
inactive: NCI-H23 lung 39.3% | NCI-H226 lung 43.1% | HOP-62 NSCLC 38.8% | NCI-H460 lung 27.4% | A549/ATCC NSCLC 44.5% | 786-0 renal 50.7%
active: NCI-H522 lung 5.35% | COLO 205 colon -13.4%

COc1cc2cc(Oc3ccc(NC(=O)c4ccc(Cl)c(C(F)(F)F)c4)cc3)c(C)nc2cc1OC
inactive: NCI-H23 lung 12.5% | NCI-H226 lung 25.5% | HOP-62 NSCLC 73.1% | NCI-H460 lung 19.7% | NCI-H522 lung 20.3% | A549/ATCC NSCLC 13.8% | 786-0 renal 32.2% | COLO 205 colon 33.1%

O=C(CSc1nnc(-c2cccnc2SCc2ccccc2)o1)Nc1nc(Cl)cc(Cl)n1
inactive: NCI-H23 lung 102% | NCI-H226 lung 83.7% | HOP-62 NSCLC 90.6% | NCI-H460 lung 105% | NCI-H522 lung 83.1% | A549/ATCC NSCLC 104%

CS(=O)(=O)c1nccc(-c2c(-c3cccc(OCc4ccc(F)cc4)c3)nc3sccn23)n1
inactive: NCI-H23 lung 53% | NCI-H226 lung 55.5% | HOP-62 NSCLC 90.1% | NCI-H460 lung 98.8% | NCI-H522 lung 24.4% | A549/ATCC NSCLC 104% | 786-0 renal 79.5%

Cc1cc(Cl)ccc1Nc1nc(C(F)(F)F)ccc1C(=O)N/N=C/c1c(Cl)cccc1Cl
active: NCI-H226 lung 7.42% | HOP-62 NSCLC -4.74% | NCI-H460 lung 1.31% | NCI-H522 lung -16.7% | 786-0 renal -63.5% | COLO 205 colon -52.8%
inactive: NCI-H23 lung 19%

O=[N+]([O-])c1ccc(/C(=C/c2ccccc2)[n+]2ccccc2)cc1
inactive: NCI-H23 lung 113% | NCI-H226 lung 105% | HOP-62 NSCLC 110% | NCI-H460 lung 103% | A549/ATCC NSCLC 99.7% | 786-0 renal 104%

O=C1/C(=C/c2ccc([N+](=O)[O-])s2)Oc2cc(Cl)ccc21
active: NCI-H460 lung 1.6% | NCI-H522 lung -78.2% | A549/ATCC NSCLC 4.06% | COLO 205 colon -28.3%
inactive: NCI-H23 lung 14.7% | NCI-H226 lung 81.2% | HOP-62 NSCLC 31.6% | 786-0 renal 14.3%

Reference: PubChem BioAssay (NCI)
